Among the data in PubChem BioAssay (NCI) are growth values, retold here.

Among the test systems are NCI-H23 lung; NCI-H226 lung; NCI-H322M lung; HOP-62 NSCLC; NCI-H460 lung; HOP-92 NSCLC; NCI-H522 lung; A549/ATCC NSCLC; 786-0 renal; COLO 205 colon.
Common to all, as to assay: NCI-60 one-dose screen, 48 h (100 = growth as untreated, 0 = no growth, -100 = all killed)
Conditions in all cases: 10 µM

The panel holds about 83,000 compounds, 20% with a hit somewhere; the sample as a whole holds those more often.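 96-well plates, one dose, 48 hours. Percent growth reported; active if below 10.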 A number with no mark means an inactive call. Active and inactive are the calls of the source.

As for `CN(C)Cc1cccs1`, the growth in the experiment on NCI-H23 lung was 94%; in the experiment with NCI-H226 lung, 93.9%; in the experiment on NCI-H322M lung it was 101%; in the experiment on HOP-62 NSCLC, 69.1%; in the experiment on NCI-H460 lung it was 108%; in the experiment on HOP-92 NSCLC, 97.2%. Further, the growth in the experiment on NCI-H522 lung was 94.2%; in the experiment with A549/ATCC NSCLC, 93.7%; in the experiment on 786-0 renal it was 103%; with COLO 205 colon, 107%.
Take `CN(C)c1ccc2cc(-c3cc4c(oc3=O)-c3ccccc3OC4O)c(=O)oc2c1` (stereo not given): the growth with NCI-H23 lung was -3.16% (active); in the experiment on NCI-H226 lung, -14.9% (active); in the experiment on NCI-H322M lung it was 39%; in the experiment with HOP-62 NSCLC, 12.1%; in the experiment on NCI-H460 lung, 56.7%; in the experiment on HOP-92 NSCLC, -49.1% (active). For the same compound, the growth in the experiment with NCI-H522 lung was -57.2% (active); in the experiment on A549/ATCC NSCLC it was 39.5%; with 786-0 renal, -15.7% (active); with COLO 205 colon, -56.2% (active).
On to `Cc1ccc(C)c2c1sc1nc3n[nH]c(N)c3c(=N)n12`, for which the growth was 107% with NCI-H23 lung; 105% with NCI-H226 lung; 113% in the experiment with NCI-H322M lung; 104% in the experiment on HOP-62 NSCLC; 107% with NCI-H460 lung; 97.2% with HOP-92 NSCLC. For the same compound, the growth in the experiment with NCI-H522 lung was 87.4%; in the experiment on A549/ATCC NSCLC it was 106%; in the experiment with 786-0 renal, 111%; with COLO 205 colon it was 112%.
For the compound `O=[N+]([O-])c1cc2ncccc2c2ncccc12`, the growth in the experiment with NCI-H23 lung is 81.3%; in the experiment on NCI-H226 lung, 96.3%; in the experiment with NCI-H322M lung it was 80.3%; with HOP-62 NSCLC, 137%; in the experiment with NCI-H460 lung it was 66.9%; with HOP-92 NSCLC, 109%. For the same compound, the growth in the experiment on NCI-H522 lung was 15.8%; in the experiment with A549/ATCC NSCLC it was 88.4%; in the experiment on 786-0 renal it was 110%; with COLO 205 colon, 95.6%.
With `COC(=O)c1ccc(Cn2ccc(=O)[nH]c2=O)cc1`, the growth in the experiment with NCI-H23 lung is 105%; with NCI-H226 lung, 103%; in the experiment on NCI-H322M lung it was 116%; in the experiment on HOP-62 NSCLC, 106%; in the experiment with NCI-H460 lung, 114%; in the experiment with HOP-92 NSCLC, 99.3%. The growth was 93.2% in the experiment on NCI-H522 lung, 105% with A549/ATCC NSCLC, 80.5% in the experiment on 786-0 renal and 113% with COLO 205 colon.
In the case of `C#CCn1c(-c2cccc(OCCCCl)c2)nc2c1c(=O)n(C)c(=O)n2C`, the growth in the experiment on NCI-H23 lung was 79.5%; in the experiment with NCI-H226 lung, 62.5%; with NCI-H322M lung, 92.1%; in the experiment on HOP-62 NSCLC, 81.4%; with NCI-H460 lung, 93.5%; in the experiment with HOP-92 NSCLC, 49.9%. The growth with NCI-H522 lung was 52%; in the experiment with A549/ATCC NSCLC, 92%; with 786-0 renal, 86.5%; with COLO 205 colon, 96.8%.
Take `O=c1c2cccc3c(Nc4ccc(Br)cn4)ccc(c32)c2nc3ccccc3n12`: the growth with NCI-H23 lung is 81.3%; in the experiment on NCI-H226 lung, 93.2%; with NCI-H322M lung, 77.9%; with HOP-62 NSCLC it was 87.6%; in the experiment with NCI-H460 lung, 86.6%; in the experiment on HOP-92 NSCLC it was 62.4%. Also, the growth in the experiment with NCI-H522 lung was 89.4%; with A549/ATCC NSCLC, 106%; in the experiment with 786-0 renal, 96.9%; in the experiment with COLO 205 colon it was 88.2%.
In the case of `COc1cccc(C2(C)Nc3ccccc3-c3nc4ccccc4n32)c1` (stereo not given), the growth was 102% with NCI-H23 lung; 102% in the experiment on NCI-H226 lung; 92% in the experiment with NCI-H322M lung; 97.7% in the experiment with HOP-62 NSCLC; 101% in the experiment with NCI-H460 lung; 93.4% with HOP-92 NSCLC. For the same compound, the growth is 103% with NCI-H522 lung, 102% in the experiment on A549/ATCC NSCLC, 101% in the experiment on 786-0 renal and 109% in the experiment with COLO 205 colon.
For the compound `O=C(C=P(c1ccccc1)(c1ccccc1)c1ccccc1)c1ccc(Br)cc1`, the growth with NCI-H23 lung is 85.8%; in the experiment with NCI-H226 lung it was 96.5%; in the experiment on NCI-H322M lung, 78.6%; in the experiment with HOP-62 NSCLC it was 125%; in the experiment on NCI-H460 lung, 93%; in the experiment with HOP-92 NSCLC, 67.1%. Moreover, the growth is 59.5% in the experiment on NCI-H522 lung, 72.4% in the experiment on A549/ATCC NSCLC, 97.9% with 786-0 renal and 96% in the experiment with COLO 205 colon.
`COc1cc(-c2nc3ccccc3[nH]2)ccc1OCc1nnc(-c2ccc(Br)cc2)o1`: the growth with NCI-H23 lung is 95.8%; in the experiment with NCI-H226 lung, 121%; in the experiment with NCI-H322M lung, 88.8%; in the experiment with HOP-62 NSCLC, 106%; in the experiment on NCI-H460 lung, 82.2%; in the experiment on HOP-92 NSCLC, 92.6%. The growth in the experiment on NCI-H522 lung is 93.9%; with A549/ATCC NSCLC it was 90.2%; in the experiment on 786-0 renal, 90.2%; in the experiment with COLO 205 colon it was 91.2%.
Regarding `O=C(c1ccccc1)C(Sc1ccccc1)c1ccccc1` (stereo not given), the growth was 76.4% in the experiment on NCI-H23 lung; 94% in the experiment with NCI-H226 lung; 108% with NCI-H322M lung; 93% in the experiment with HOP-62 NSCLC; 67.8% in the experiment with NCI-H460 lung; 67.2% in the experiment with HOP-92 NSCLC. Besides, the growth in the experiment on NCI-H522 lung is 62.4%; in the experiment on A549/ATCC NSCLC, 92%; in the experiment on 786-0 renal it was 104%; in the experiment with COLO 205 colon, 108%.
Turning to `CCOC(=O)C(=O)Cc1cccnn1`, the growth with NCI-H23 lung is 101%; in the experiment on NCI-H226 lung, 95.2%; in the experiment with NCI-H322M lung, 109%; in the experiment on HOP-62 NSCLC, 103%; with NCI-H460 lung it was 116%; with HOP-92 NSCLC it was 86.1%. Moreover, the growth with NCI-H522 lung is 97.2%; in the experiment on A549/ATCC NSCLC, 97.5%; with 786-0 renal, 96.4%; in the experiment with COLO 205 colon, 102%.
As to `COc1cccc(C(=O)N(c2ccc(F)c(F)c2)C(C(=O)NC(C)(C)C)c2cc3c(C)cc(C)cc3nc2Cl)c1` (stereo not given), the growth in the experiment with NCI-H23 lung was 66%; in the experiment on NCI-H226 lung, 65.7%; with NCI-H322M lung it was 84.7%; in the experiment on HOP-62 NSCLC, 86.6%; in the experiment on NCI-H460 lung, 64.1%; in the experiment with HOP-92 NSCLC it was 47%. The growth in the experiment with NCI-H522 lung was 61.6%; in the experiment with A549/ATCC NSCLC, 52.8%; in the experiment with 786-0 renal, 76.6%; in the experiment on COLO 205 colon, 70.2%.
As for `Nc1ccccc1NC(=O)CCCCCCC(=O)Nc1ccc2c(c1)/C(=C/c1ccc[nH]1)C(=O)N2`, the growth was 60.7% in the experiment with NCI-H23 lung; 45.5% in the experiment on NCI-H226 lung; 40.6% in the experiment on NCI-H322M lung; 52.2% with HOP-62 NSCLC; 27.5% in the experiment on NCI-H460 lung; 8.25% (active) with HOP-92 NSCLC. The growth is 11.7% with NCI-H522 lung, 47% in the experiment with A549/ATCC NSCLC, 38.2% in the experiment with 786-0 renal and 79.4% with COLO 205 colon.
